# Data published in PubChem BioAssay.
# Target: Carbonic anhydrase 2 (Homo sapiens) (UniProt P00918)
# Experiment: compounds binding carbonic anhydrase 2 – biochemical, small-molecule microarray, Alexa647-labelled CAII, profiling panel (AID 1122)
# Settings: CAII-A647 binding fluorescence, higher = more signal
row,Structure (SMILES),composite z-score
1,CC#CC(=O)Oc1ccccc1C=CC(=O)OCC,0.358
2,CC(C)CNC(=O)[C@@]1(Cc2ccccc2I)c2ccccc2C(=O)N(C2CCCCC2)[C@H]1c1ccc(CO)cc1,0.619
3,O=C(c1ccccc1)N1C(=O)[C@]2(COC(c3ccc(OCCCO)cc3)=N2)Cc2ccccc21,0.566
4,CC(C)(C)OC(=O)CC[C@]1(C(=O)N2CCOCC2)N=C(c2ccc(OCCCO)cc2)O[C@H]1c1ccccc1N=[N+]=[N-],0.743
5,COCCOC(=O)N1C(=O)[C@@]2(c3cc(C#CCC(C(=O)OC)C(=O)OC)ccc31)[C@H](c1ccccc1OCCO)N1[C@H](c3ccccc3)[C@H](c3ccccc3)OC(=O)[C@H]1[C@@H]2C(=O)NC[C@H](O)c1ccccc1,0.483
6,COCCCNC(=O)[C@]1(CCC(=O)OC(C)(C)C)N=C(c2ccc(OCCCO)cc2)O[C@@H]1c1ccccc1CN=[N+]=[N-],0.78
7,CCOC(=O)C1=C[C@@H](C(C)(C)C)N(S(=O)(=O)c2ccc(C)cc2)[C@H]1c1ccc(F)cc1,0.287
8,COc1cc(NN2C(C(O)c3ccco3)C=CC3C(=O)N(c4ccccc4)C(=O)C32)cc(OC)c1OC (configuration not stated),0.574
9,CCC(CC)C(O)C1C=CC2C(=O)NC(=O)C2N1Nc1ccc(Cl)cc1Cl (configuration not stated),0.654
10,CCCC[C@H]1OB(O)C[C@H]2C1=C(COC)Cn1c(=O)n(-c3ccccc3)c(=O)n12,-0.185
11,C=C(COC)/C(=C/C[C@@H](OC(C)=O)c1ccc(OCCO)cc1)c1cnc2ccccc2c1,0.913
12,CN(C)C(=O)[C@@]1(CCS(=O)(=O)c2ccccc2)COC(c2ccc(OCCCO)cc2)=N1,0.813
